Rab9 prom act: Rab9 promoter activation. 320,000 tested, 2.8% active. Potency, µM (doses to about 9.22 µM), actives largely listed as activators. Huh7 Rab9 promoter-luciferase reporter, luminescence, 24 h; further: nearly all actives have a fitted effect of over 60% in size
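Cells were plated at 1500 per well in reduced-serum medium with 10% FBS and left 2 h. Compound in DMSO was then added for 24 h at 37 °C. Reporter signal was read by luminescence after 10 min with luciferase detection reagent.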
FLuc modulator: firefly luciferase modulation, counter-screen for miR-21 project | purified FLuc, Km substrates, luminescence inhibition | Potency, µM (titrated, usually from 57.5 µM), most hits filed as inhibitors | AID 588342 | P08659 | 360,000 tested, 6.9% active; further: nearly all actives have a fitted effect of over 55% in size
Target sequence (P08659 whole entry, looked up): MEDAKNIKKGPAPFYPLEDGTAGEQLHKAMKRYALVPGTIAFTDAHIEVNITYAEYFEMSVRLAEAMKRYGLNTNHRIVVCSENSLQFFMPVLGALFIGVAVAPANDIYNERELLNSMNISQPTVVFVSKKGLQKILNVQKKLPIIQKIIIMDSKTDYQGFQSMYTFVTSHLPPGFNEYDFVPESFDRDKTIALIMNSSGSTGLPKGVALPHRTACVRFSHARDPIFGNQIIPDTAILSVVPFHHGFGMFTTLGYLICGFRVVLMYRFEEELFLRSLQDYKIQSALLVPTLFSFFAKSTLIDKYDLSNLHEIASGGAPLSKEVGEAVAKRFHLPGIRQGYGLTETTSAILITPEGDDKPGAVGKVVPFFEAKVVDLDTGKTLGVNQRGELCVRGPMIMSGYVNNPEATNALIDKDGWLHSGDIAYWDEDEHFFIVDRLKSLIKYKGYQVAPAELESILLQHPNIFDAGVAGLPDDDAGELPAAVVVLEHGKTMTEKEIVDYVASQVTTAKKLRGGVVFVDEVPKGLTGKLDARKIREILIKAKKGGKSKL
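Purified P. pyralis luciferase (10nM final) with 10uM D-luciferin and 10uM ATP (Km levels) in 50mM Tris acetate pH 7.5, 10mM Mg acetate, 0.01% Tween-20, 0.05% BSA; qHTS 6-point titration, ~60 µM downward; luminescence read.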
NPC1 prom act: NPC1 promoter activation; Huh7 NPC1 promoter luciferase reporter, 24 h; Potency, µM (titrated, usually from 9.22 µM), actives largely listed as activators; 320,000 tested, 2.4% active; AID 485313; further: nearly all actives have a fitted effect of over 60% in size
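NPC1 promoter–luciferase Huh7 cells; 24 h compound; luminescence.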
SMN2 splice enh: SMN2 splice variant enhancement; HEK293 SMN2-luciferase splicing reporter, luminescence, 30-36 h; Potency, µM (titrated, usually from 46.1 µM), usual class: activators; 210,000 tested, 2.8% active; further: nearly all actives have a fitted effect of over 55% in size
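HEK293 cells carry an SMN2 minigene-luciferase reporter in which exon 7 inclusion puts luciferase in frame. Cells were seeded at 2000 cells/well, attached for 10-12 hours, then exposed to compounds for 30-36 hours at 37C before ONE-Glo luminescence.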
ELG1 genotox: genotoxicity induction in ELG1-luciferase HEK293T cells | HEK293T ELG1-luciferase reporter, luminescence, 16 h | Potency, µM (top dose mostly 46 µM), usual class: activators | 330,000 tested, 1.3% active; further: nearly all actives have a fitted effect of over 60% in size
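ELG1-luciferase HEK293T cells, 2,000/well; compound pinned in; 16 hr, 37 °C, 5% CO2; ONE-Glo, 30 min RT; luminescence on CCD imager.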
ELG1 DNA repair: inhibitors of ELG1-dependent DNA repair in HEK293T cells; AID 504467; HEK293T ELG1-luciferase reporter, luminescence, 16 h; DNA damage induced by 5-fluorouridine; 330,000 tested, 2.3% active; Potency, µM (top dose mostly 46.1 µM), hits mostly inhibitors; further: nearly all actives have a fitted effect of over 55% in size
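Overnight (16 hr) co-exposure of 2,000 cells/well to 5-fluorouridine and compound at 37 °C preceded detection. Luciferase was quantified via ONE-Glo luminescence; loss of signal denotes inhibition.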
A number is an active result; . = inactive; ? = inconclusive; / = no result shown; [ ] = another dose, or the depositor's remark. An excerpt weighted towards active compounds, which were near 9.4% of everything screened. The call rests on the fitted dose curve; in most records, active means well fitted curve in the direction sought with a large enough effect; inconclusive means small, poorly fitted or top-dose-only effect, or another doubt; inactive means no such curve, though single readings can be large; an effect the other way counts as inactive or inconclusive.

SMILES	Rab9 prom act	FLuc modulator	NPC1 prom act	SMN2 splice enh	ELG1 genotox	ELG1 DNA repair
COC(=O)c1ccccc1S(=O)(=O)N1CCc2nc(-c3ccc(OC)cc3C)c3c(c2C1)CO[C@@H](c1ccccc1)C3	/	/	/	.[9.22 µM]	/	/
O=C(Nc1ccc(NC(=O)C2CC2)nc1)c1ccccn1	1.3µM	6.7µM	0.56µM	/	?	?
Fc1cccc(CNc2ncnc3ccc(-c4cccnc4)cc23)c1	.	.	.	/	/	/
CC(C)(CC(=O)OCC(=O)Nc1ccc(F)c(Cl)c1)CC1=NS(=O)(=O)c2ccccc2N1	/	.	/	/	/	/
Cc1cc(C)c(C)c(S(=O)(=O)N2CCC(C(=O)Nc3ccc(S(=O)(=O)N4CCOCC4)cc3)CC2)c1C	.	.	.	/	.	11.6µM
CC1CCCCC1NC(=O)CSc1nnc(COc2ccccc2Cl)o1 (stereo not drawn)	.	21µM	.	.	.	.
CC(C)c1nc(-c2ccc([N+](=O)[O-])cc2)cs1	.	17µM	.	.	.	?
CNC(C)C#Cc1ccc2oc3cccc(OC)c3c(=O)c2c1 (stereo not drawn)	?	15µM	.	/	?	?
COc1ccc(-c2noc(CSc3nnc(-c4ccc(Cl)cc4)n3C)n2)cc1OC	/	.	/	.	/	/
Cn1cc(/C=C2\SC(=O)N(c3ccc(O)cc3)C2=O)c2ccccc21	?	?	?	/	.	?
CCCCOc1cccc(C(=O)N(Cc2ccc(N(C)C)cc2)C2CCS(=O)(=O)C2)c1 (stereo not drawn)	/	.	/	.	/	/
O=C1CC(c2nnc(Cc3ccc(F)cc3)o2)CN1c1ccccc1 (stereo not drawn)	/	.	/	.	/	/
O=C(/C=C/c1cccs1)NC1CC1	.	.	.	.	.	?
COc1ccc(OC2CCN(S(=O)(=O)c3ccc(C(C)=O)cc3)CC2)cc1	.	.	.	/	.	20.6µM
Cn1cccc1C(=O)/C(C#N)=C/c1ccc(F)cc1	.	6.75µM	.	/	.	.
CCOC(=O)c1c(C)[nH]c(C)c1C(=O)COC(=O)c1ccc(Cl)nc1	/	/	/	/	.	.
CCCC(=O)Nc1ccc(-c2nc3cc(C)c(C)cc3o2)c(O)c1	2µM	.	?	35µM	?	?
Cc1cc(N/C=C/C(=O)c2ccccc2)ccc1Br	3.2µM	0.48µM	?	/	?	?
CCC(=O)N1CCc2cc(Br)cc(S(=O)(=O)CCC(=O)N3CCN(c4ccc(OC)cc4)CC3)c21	/	.	/	.	/	/
CC(C)OC(=O)Cn1nnc2c(cnn2-c2ccccc2)c1=O	.	16.9µM	.	.	.	?
N=C(N)C(N=Nc1ccccc1)C(=N)N (stereo not drawn)	/	/	/	.[9.22 µM]	/	/
CCCCN(CC)C(=O)CSc1c2c(nc3ccc(Cl)cc13)CCCC2	/	.	/	.	/	/
CCCCc1nc2c(c3c1C[C@H](C)OC3)CN(C(=O)NCCCC(=O)OCC)CC2	/	/	/	.[9.22 µM]	/	/
CCOc1ccc(NC(=O)c2ccc(-c3cccc(Cl)c3C)o2)cc1	/	.	/	.	/	/
Cc1cc(NC(=O)NCc2ccc3c(c2)CCN3C(=O)c2ccccc2)ccc1Br	/	.	/	/	/	/
SMILES	Rab9 prom act	FLuc modulator	NPC1 prom act	SMN2 splice enh	ELG1 genotox	ELG1 DNA repair
Cn1nc(-c2ccccc2F)c2cc(C(=O)N3CCN(c4ccccc4F)CC3)sc21	/	.	/	.	/	/
Cc1ccc(/C=N/NC(=O)c2nn(C)cc2Cl)cc1	3.5µM	1.5µM	3.5µM	11µM	?	?
CNC(=S)N1N=C(c2ccc(C)cc2)CC1c1ccc(Cl)cc1 (stereo not drawn)	.	.	.	.	.	16.4µM
Cc1cccnc1NC(=O)c1ccc2c(c1)NC(=O)C(C)S2 (stereo not drawn)	.	17µM	.	/	?	?
Oc1[nH]c2ccc(Br)cc2c1N=Nc1ccc(F)cc1	.	.	.	/	.	.
O=C(NCCc1ccc(Cl)cc1)c1cnc2sc(N3CCOCC3)nn2c1=O	/	.	/	/	/	/
COc1ccc(S(=O)(=O)N2CCC(C(=O)Nc3nccs3)CC2)cc1	?	12µM	2.82µM	/	?	?
CCOC(=O)c1ccccc1NC(=O)c1cc2ccccc2o1	?	?	.	/	.	.
FC(F)(F)c1cccc(-c2ccc(-c3csnn3)o2)c1	?	16.9µM	.	.	.	?
O=C(CSc1nc2c(c(=O)[nH]1)CCCC2)Nc1ccc(Br)cc1	/	.	/	/	/	/
Cc1ccc(-c2cc(C(=O)N3CCN(c4ccccc4)CC3)c3ccccc3n2)cc1C	/	2.4µM	/	/	/	/
Cc1ccc(O)c(N=Nc2ccc(S(=O)(=O)N3CCCC3)cc2)c1	?	15µM	?	/	.	?
O=C(Nc1nccs1)c1ccc(Cl)c(S(=O)(=O)N2CCOCC2)c1	.	.	.	.	.	20.6µM
Cc1sc2c(c1C)C(=O)NC(c1ccccc1F)N2 (stereo not drawn)	?	16.9µM	.	/	?	?
O=C(Nc1ccc(F)c(F)c1)c1cc(S(=O)(=O)N2CCN(c3ccccn3)CC2)ccc1F	.	.	.	.	.	16µM
CCC(=O)NC(=S)Nc1ccc2oc(-c3ccc(OC)cc3)nc2c1	?	.	2µM	7.9µM	16µM	?
CC(=O)OCC(=O)[C@@]1(O)CCC2C3CCC4=CC(=O)C=CC4(C)C3C(O)C[C@]21C (stereo partly drawn)	/	/	/	.	/	/
Cc1ccc(S(=O)(=O)Nc2ccc3c(c2)c(C(=O)OC(C)C)c(C)n3S(=O)(=O)c2ccc(C)cc2)cc1	/	.	/	.	/	/
O=C(OCC(=O)N1CCOCC1)c1cc(-c2ccccc2)nc2ccccc12	/	/	/	/	.	?
Cc1ccc(C)c(NC(=O)C[n+]2ccccc2)c1	.	.	.	/	.	.
COc1ccc2oc(C(=O)NCCC(C)C)c(C)c2c1	?	3.38µM	3.16µM	11.2µM	?	?
CCN1C/C(=C/c2ccc(OC)c(O)c2)C(=O)/C(=C/c2ccc(OC)c(O)c2)C1	.	.	.	.	.	?
CCC(O)OC(O)CC (stereo not drawn)	/	/	/	.	/	/
CN(C)/C=C/c1c([N+](=O)[O-])c2ccc(O)cc2n1-c1ccccc1	.	.	.	/	.	7.3µM
O=C(CSc1nnc(-c2c[nH]c3ccccc23)o1)N(Cc1ccccc1)c1ccc(F)cc1	.	.	.	.	.	21µM
CCC(C)(C)NC(=O)CN(Cc1ccccc1Cl)C(=O)CCC(=O)Nc1cc(C)ccn1	.	.	.	/	.	.
CC(C)C(=O)Nc1nc(-c2ccccc2)ns1	2.8µM	15µM	3.5µM	2.2µM	?	?
CC(=O)c1cnc2cc(-c3ccc(Cl)cc3)nn2c1C	3.55µM	2.69µM	4.47µM	/	?	?
Cc1ccccc1-c1nnc(CN2CCN(c3ccccn3)CC2)o1	/	.	/	.	/	/
CCOc1ccc(N(C(=O)c2snc(C(N)=O)c2N)C(C(=O)NCC2CCCO2)c2ccc(C)o2)cc1 (stereo not drawn)	.	13.5µM	.	/	.	.
